# Assay results as given in PubChem BioAssay (Tox21).
# Values without a mark were called inactive. Calls of active or inactive are those of the source. Calls come from the whole dose curve; as a rule, active = well fitted curve in the direction sought with a large enough effect in the repeat runs; inconclusive = weak or mixed curves; inactive = flat fitted curve, though single readings scatter.
# Assay: qHTS assay to test for compound auto fluorescence at 590 nm (red) in HepG2 cells (AID 720674)
# Details: HepG2 autofluorescence, red 540/590 nm, 1 h; series mostly up to 91.3 µM; fluorescence, relative to Rose Bengal: at the top concentration
# From the text: U.S. Tox21 Program National Center for Advancing Translational Sciences [NCATS] NIH Chemical Genomics Center [NCGC] U.S. Environmental Protection Agency [EPA] National Institutes of Environmental Health Sciences [NIEHS] National Toxicology Program [NTP] U.S. Food and Drug Administration [FDA] Tox21 Assay Overview: Compound auto fluorescence often interferes with screening of the compound library against various biological targets and signaling pathways. Some of these compounds may have fluorophoric properties. Such properties may interfere with the assay outputs resulting in false positives and/or negatives. To decrease such complications and ensure the compound activities are relevant in terms of biological response, the Tox21 10K compound library was screened for auto fluorescence. From the fluorophores used as reporter signals in our screening assays, the auto fluorescence equivalencies of compounds against three fluorophores have been evaluated: Triamterene, Fluorescein and Rose Bengal sodium for blue, green and red fluorescence, respectively. The fluorescence intensities were measured using Excitation/Emission wavelengths at 405/460nm, 485/535nm and 540/590nm for blue, green and red labels, respectively. This assay includes the red fluorescence data.
# Tox21 Assay Protocol Summary: 2,000 HepG2 cells in 5 uL of culture medium (MEM containing 10% FBS) per well were dispensed into black wall/clear bottom 1536-well plates using a Multidrop Combi Dispenser (ThermoFisher Scientific, Waltham, MA). The assay plates were incubated overnight at 37 C to allow cell attachment to the well bottom, followed by the transfer of 23 nL compound or DMSO vehicle by a pintool work station (Kalypsys , San Diego, CA). After the assay plates were incubated for 1 hr at 37 C and 5% CO2, fluorescence intensities in the assay plates were measured by an Envision (PerkinElmer, Shelton, CT) plate reader using three labels for measuring blue, green and red fluorescence at […] 460, 535 and 590 nm respectively.
# % is set by controls: 0 for no effect and ±100 for the full control effect.
Compound,"fluorescence, relative to Rose Bengal",outcome
CCSC(=O)N(CC)C1CCCCC1,-0.275%,–
Cc1nnc2n1-c1sc(CCC(=O)N3CCOCC3)cc1C(c1ccccc1Cl)=NC2,–,inactive
CC(COc1ccc(Oc2ccccc2)cc1)Oc1ccccn1 (stereo not given),0.254%,–
CCOC(=O)N(C)C(=O)CSP(=S)(OCC)OCC,0.252%,–
CCS(=O)(=O)CCSP(=O)(OC)OC,-0.0983%,–
COc1cc(OC)nc(NC(=O)NS(=O)(=O)c2ncccc2OCC(F)(F)F)n1,-0.153%,–
CCC(C)(C)c1cc(-n2nc3ccccc3n2)c(O)c(C(C)(C)CC)c1,0.0003% [at 95.7 µM],–
COc1ccc2c(c1OC)CN1CCc3cc4c(cc3C1C2)OCO4 (stereo not given),0.552% [at 18.6 µM],–
CCN(CC)C(C)C(=O)c1ccccc1 (stereo not given),0.0018% [at 46 µM],–
C[C@H]1CCC[C@H](O)CCCCCc2cc(O)cc(O)c2C(=O)O1,–,inactive
CCC#N,-0.0808% [at 95.7 µM],–
CCCSP(=S)(OCC)Oc1ccc(Cl)cc1Cl (stereo not given),0.259%,–
CCCCOC(=O)c1ccccc1N,0.0421%,–
CC(C)[N+](=O)[O-],0.0838%,–
N#CC(CCc1ccc(Cl)cc1)(Cn1cncn1)c1ccccc1 (stereo not given),0.449%,–
CCOP(=S)(OCC)SCSc1ccc(Cl)cc1,–,inactive
O=C(Cc1ccccc1)OCc1ccccc1,-0.0233%,–
CNC(=O)Oc1ccccc1C1OCCO1,-0.151%,–
ClCC(Cl)Cl,-0.113% [at 95.7 µM],–
CCOP(=S)(OCC)Oc1nc(Cl)n(C(C)C)n1,0.246%,–

Compound,"fluorescence, relative to Rose Bengal",outcome
CC1CN1P(=O)(N1CC1C)N1CC1C (stereo not given),0.0003%,–
CCC(Cl)[N+](=O)[O-] (stereo not given),-0.182% [at 95.7 µM],–
CNNC,0.0162% [at 95.7 µM],–
O=[N+]([O-])c1cccc2cccnc12,0.0565% [at 95.7 µM],–
CCCCOP(=O)(O)OCCCC,0.0293%,–
COc1ncc(F)c2nc(S(=O)(=O)Nc3c(F)cccc3F)nn12,0.179%,–
N#CC(Cl)(Cl)Cl,-0.0385%,–
c1coc(-c2nc3ccccc3[nH]2)c1,0.19%,–
C[C@]1(O)CC[C@H]2[C@@H]3CCC4=CC(=O)CC[C@]4(C)[C@@]3(F)[C@@H](O)C[C@@]21C,–,inactive
Oc1c(Cl)cccc1Cl,-0.0283%,–
CCCCc1ccc(O)cc1,0.197%,–
O=c1oc2ccccc2c(O)c1C1CCCc2ccccc21 (stereo not given),-0.0445%,–
COc1ccc(C(=O)N2CCCC2=O)cc1,-0.188% [at 46 µM],–
ClCCOCOCCCl,0.0502% [at 95.7 µM],–
Cc1nc(N)nc(N)n1,0.0139% [at 95.7 µM],–
COC(=O)C(c1ccccc1)C1CCCCN1 (stereo not given),–,inactive
CCc1cc2c(s1)-n1c(C)nnc1CN=C2c1ccccc1Cl,-0.303% [at 46 µM],–
Cc1cnc[nH]1,0.0457%,–
CCN(CC)c1nc(C)cc(OP(=S)(OC)OC)n1,0.0873%,–
BrCCCCCCBr,-0.0173%,–
